# About 83,000 compounds went through this panel and 20% of them were active in at least one assay; those are over-represented in the sample as a whole.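 48-hour exposure, single concentration, 96-well plates; percent growth endpoint where 0 means no net growth. Active: below 10.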 Values without a mark were called inactive. The source made the active and inactive calls.
# Tests used:
# Test in all cases: NCI-60 one-dose screen, 48 h (100 = growth as untreated, 0 = no growth, -100 = all killed)
# Settings in all cases: 10 µM unless noted
# SK-MEL-2 melanoma = tested on: SK-MEL-2 melanoma
# EKVX NSCLC = tested on: EKVX NSCLC
# SN12C renal = tested on: SN12C renal
# UO-31 renal = tested on: UO-31 renal
# TK-10 renal = tested on: TK-10 renal
# ACHN renal = tested on: ACHN renal
# CAKI-1 renal = tested on: CAKI-1 renal
# A498 renal = tested on: A498 renal
# CCRF-CEM leukemia = tested on: CCRF-CEM leukemia
# MOLT-4 leukemia = tested on: MOLT-4 leukemia
Structure (SMILES),growth (SK-MEL-2 melanoma),growth (EKVX NSCLC),growth (SN12C renal),growth (UO-31 renal),growth (TK-10 renal),growth (ACHN renal),growth (CAKI-1 renal),growth (A498 renal),growth (CCRF-CEM leukemia),growth (MOLT-4 leukemia)
Nc1n[nH]c2cccc(C#Cc3cccc(NC(=O)c4cc(F)cc(C(F)(F)F)c4)c3)c12,63.2%,92.8%,53.1%,36.8%,111%,64.7%,104%,57.1%,43%,48.1%
Cc1cc(N2CCN(CC(=O)Nc3ccc4c(ccn4C)c3)CC2)nc(N2CCCCCC2)n1,92.1%,86.2%,98%,67.1%,87.2%,88.4%,84.6%,46.3%,35.3%,85.3%
COc1cc(NS(=O)(=O)c2ccc(-c3cnc(C4CC4)o3)cc2)ccc1F,54.2%,33%,41.1%,37.1%,43.8%,37.3%,35.4%,-6.34% (active),19.5%,31.9%
Nc1n[nH]c2cccc(C#Cc3cccc(C(=O)Nc4cc(C(F)(F)F)cc(C(F)(F)F)c4)c3)c12,72.2%,92%,61.1%,42.5%,109%,76.3%,96.2%,89.3%,12.1%,35.4%
COC(=O)c1cc(N=C2NC(=O)/C(=C/C=C/c3ccccc3)S2)ccc1O,74.1%,53.7%,38.6%,53.8%,53.2%,46.5%,29%,17.6%,20.7%,31.7%
COc1ccc2c(c1)N(CCO)C1=C(C(=O)OC1)C2c1cccc(F)c1 (stereo not given),31.3%,38.9%,45.2%,46.3%,61.2%,27.6%,31.3%,-4.39% (active),9.38% (active),16.3%
C#CCOc1cccc(Nc2ncnc3ccc(NC(=O)C=C)cc23)c1,55%,32%,29.7%,9.91% (active),-8.81% (active),14.9%,10.2%,33.5%,25.1%,59.8%
O=C(NCc1ccc(Cl)cc1Cl)C1CCC(=O)N1c1cccs1 (stereo not given),91.2%,91.3%,97.9%,83.1%,98.8%,95%,81.6%,85.2%,110%,98.1%
O=C(CSc1nnc(-c2cnccn2)n1-c1ccccc1)c1ccc(Cl)cc1,96.4%,103%,87.5%,94.2%,99.2%,99.8%,102%,93.1%,92.1%,93.4%
Nc1nc2ccc(-c3nc4ccc5[nH]ncc5c4c4c3CCCC4)cc2s1,96.5%,117%,98.8%,85.7%,96.3%,111%,99.7%,109%,107%,104%
Cc1cc(N2CCCCC2)cc(C)c1-c1csc(NC(=O)c2ccncc2)n1,95.6%,32.9%,49.1%,36.9%,77.3%,56.8%,49.5%,42.9%,47.3%,43.7%
Cc1ccccc1/C=C/C(=O)c1cccc(OCCCOc2cccc(C(=O)/C=C/c3ccccc3C)c2)c1,102% [3 µM],95.1% [3 µM],91.8% [3 µM],82.8% [3 µM],108% [3 µM],102% [3 µM],77.5% [3 µM],104% [3 µM],96.2% [3 µM],90% [3 µM]
C#Cc1c2c(c(OC)c3c1OCO3)[C@H]([C@H]1OC(=O)c3c1ccc(OC)c3OC)N(C)CC2,67.7%,89.8%,100%,87.2%,76.1%,93.6%,86.3%,72.6%,80.7%,77.3%
